Source: PubChem
Hits are enriched below; roughly 3.6% of the tested compounds scored in any of these assays.
mHTT-CaM PPI inh: mutant huntingtin-calmodulin interaction inhibitors – biochemical, AlphaScreen, primary screen | AlphaScreen His-mHTT/GST-CaM binding, luminescence | inhibition, % at 15 µM | 190,000 tested, 3.6% active | AID 1671202, 2021;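 also: 0% = both proteins with DMSO and 100% = one protein alone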
Pf apPOL block: Pf-apPOL inhibitors, biochemical, fluorescence; Plasmodium falciparum apicoplast DNA polymerase (apPOL); inhibition, % at 10 µM; 210,000 tested, 0.25% active; Recombinant Pf-apPOL, molecular beacon fluorescence, 1.5 h
The depositor's hits bear a star; / = no result shown; + = active, no number; ! = not active in a repeat. Rule as the data show it: active = inhibition above about 50%; inactive = the rest.

SMILES	mHTT-CaM PPI inh	Pf apPOL block
COC(=O)C12CC3CC(CC(NC(=O)c4ccc(=O)oc4)(C3)C1)C2	14	66*
O=C1C(=CC=CC2=C(O)c3ccccc3S2(=O)=O)S(=O)(=O)c2ccccc21	57*	/
Oc1oc(-c2ccc(Cl)cc2)nc1C=Nc1ccc(Br)cn1	-3	-4
COc1ccccc1NCC(=O)c1ccc(C)c(C)c1	34	65*
O=C(O)CN1Cc2ccccc2C1=O	-7	0
COc1ccc(C(=O)NCCC2CCN(C(=O)c3ccccc3)CC2)c(OC)c1	35	-2
COc1ccc(N2CCN(CC(O)COC3CC(C)CCC3C(C)C)CC2)cc1 (stereo not drawn)	62*	0
CCOc1ccc(NC(=O)CSCc2ccccc2C)cc1	6	-4
CC1CCN(c2ncnc3c2sc2nc4c(cc23)COC(C)(C)C4)CC1	26	-3
O=[N+]([O-])c1ccc(N2CCOCC2)cc1SCc1ccco1	24	-6
Cc1sc2cc(C(=O)N3CCCCCC3)[nH]c2c1CN1CCOCC1	59*	-3
O=[N+]([O-])c1ccccc1C1Nc2ccc(Br)cc2C2C=CCC21 (stereo not drawn)	57*	-25
Oc1c(C(Nc2ccccn2)c2ccc(Cl)cc2)ccc2cccnc12 (stereo not drawn)	100*	4
CCc1ccc(C(=O)N2CC3CN(S(=O)(=O)c4cccc(C)c4)CC(C2)O3)cc1	65*	-1
O=C1C(c2ccccc2)=C(c2ccccc2)c2ccccc21	41	-1
COc1ccc(OCC(=O)NCc2ccccn2)cc1	-1	-9
Clc1cc2c(cc1/C=N/Nc1nc3ccccc3[nH]1)OCO2	+	/
Cc1c(C(=O)Nc2c3c(nn2C(C)(C)C)CSC3)cccc1[N+](=O)[O-]	92*	3
CN(C)N1C(=O)c2ccccc2C1=O	-15	-6
Cc1ccc2nc(/C(C#N)=C/C=C/c3ccco3)[nH]c2c1	67*	-7
CNc1nc(C)c([N+](=O)[O-])c(Nc2ccc(OC)cc2)n1	6	-4
Cc1ccc(-n2nc3cc(N)c(Cl)cc3n2)cc1	59*	7
CCCCN(C)CCCNC(=O)CC(C(=O)N1CCc2ccccc21)n1ccnc1 (stereo not drawn)	-3	-14
CC(=O)C1=C(C)NC(SCC(=O)c2ccc(Cl)cc2)=C(C#N)C1c1cccc([N+](=O)[O-])c1 (stereo not drawn)	38	-7
Cc1cc(C)c(C)c(S(=O)(=O)N2CCN(C)CC2)c1C	-4	-3
SMILES	mHTT-CaM PPI inh	Pf apPOL block
COc1ccc(Cl)cc1S(=O)(=O)n1nnc2ccccc21	18	-1
CCn1c(=O)c(C(=O)NCC(C)C)nc2cccnc21	-4	-5
O=c1cc2oc3cc(O)c(-c4ccc(O)cc4O)cc3nc-2cc1-c1ccc(O)cc1O	100*	/
O=C(CN1C(=O)CSc2ccccc21)NCc1ccccn1	24	-20
COc1cccc(C2Nc3ccccc3NC3=C2C(=O)CC(c2ccc(Cl)cc2)C3)c1OC (stereo not drawn)	80*	5
Cc1ccc(OCCSc2nc3ccccc3c(=O)[nH]2)c(C(C)C)c1	-10	-6
COc1ccc(C2CC(c3cccc(Br)c3)Nc3ncnn32)cc1OC (stereo not drawn)	39	1
CCN1c2ccccc2NC2N=C(OC)C(c3ccccc3)C21 (stereo not drawn)	41	-2
O=C(Nc1ccc(N2CCCCC2)cc1)c1ccccc1	/	-19
COc1ccc(-c2cc(-c3cc(C)ccc3O)[nH]n2)cc1	70*	-18
OCCNc1nc(NCc2ccc3c(c2)OCO3)nc2c1cnn2-c1ccc(F)cc1	67*	-8
Cc1ccccc1CNC(=O)C1(C)CCCN(C(=O)c2cccc(F)c2)C1 (stereo not drawn)	5	-2
Cc1ccccc1NC1=C(N2CCOCC2)C(=O)c2ccccc2C1=O	5	2
COC(=O)C1CN(Cc2ccccc2)CCS(=O)(=O)N1Cc1ccccc1 (stereo not drawn)	-6	2
Cc1cc(C(=O)N2CCCCC2c2nncn2-c2ccccc2)nn1C (stereo not drawn)	-4	-5
O=C(CN1CCN(C2c3ccccc3-c3ccccc32)CC1)Nc1ccc(F)c(F)c1	74*	-4
CC(C)C(=O)N1CCc2c(c(C(=O)NCc3ccc4c(c3)OCO4)nn2C)C1	6	-14
CCOc1ccc2ccccc2c1C(=O)NC1CCCC(O)C1 (stereo not drawn)	-4	-4
O=C(O)CCCc1nc2ccccc2[nH]1	-6	-2
CCn1cnc2ccc(-c3noc(-c4cccc(OC)c4)n3)cc21	76*	0
C=C1CCN([C@H](C(=O)NCc2ccc(Cl)c(Cl)c2)C(C)C)S(=O)(=O)c2ccccc21	74*	-5
CCN(CC)Cc1ccc(C(=O)N(CCc2ccccc2OC)C2CCNC2)cc1 (stereo not drawn)	/	-15
CC(C)C1C(=O)N(Cc2cn(CCC3OCCO3)nn2)CCS(=O)(=O)N1Cc1ccc(-c2ccccc2)cc1 (stereo not drawn)	44	-15
Cc1cc(-c2nc(-c3ccnn3S(=O)(=O)c3cccc(C(F)(F)F)c3)cs2)no1	/	3
Cc1cc(O)c(CN(C)C)c2c1C(=O)C(=Cc1ccc(F)cc1)O2	-5	-9
SMILES	mHTT-CaM PPI inh	Pf apPOL block
Oc1ccc(C=Nc2ccc(-c3ccccc3)cc2)cc1	5	-20
CCNC(=O)c1nc(N(C)C)c2c(C)scc2n1	20	0
COc1ccccc1[C@H]1C(c2ccccc2)=NN(c2ccccc2)[C@@H]1CO	5	-1
O=c1ccc(-c2ccc(F)cc2)nn1CCc1nc(-c2ccccc2Cl)no1	-6	-5
O=C(CC(=O)c1ccc([N+](=O)[O-])cc1)Nc1ccc2c(c1)OCO2	51*	-4
c1ccc(NC(c2ccccc2)c2ccncc2)cc1 (stereo not drawn)	5	-2
CC(C)CC(=O)N1CCC(COc2ccc(C(=O)NC(C)C)cc2)CC1	-5	-6
Cc1ccc2nsnc2c1NC(=O)c1ncn[nH]1	4	7
Cc1cccc(N=C2C(=O)Nc3ccc(Br)cc32)c1C	66*	0
COc1ccc(CNS(=O)(=O)c2ccc3nc(-c4ccccc4)[nH]c3c2)cc1	4	8
O=C(Cn1nc2c(c1NC(=O)c1cnccn1)CSC2)NCc1ccco1	85*	-20
Cc1noc(C)c1CCC(=O)Nc1cccc(-c2ccc(N3CCCC3)nn2)c1	27	-8
CC(=O)c1c(C(C)=O)c(C)n(-c2cc(C)c(C)cc2N)c1C	22	-12
CC(=O)N1CCc2sc(S(=O)(=O)N3CCN(c4ccccc4)CC3)cc2C1	12	-3
Cn1c(SCC(=O)O)nnc1-c1ccc(NC(=O)c2ccccc2Cl)cc1	1	85*
Cc1cc(C)cc(NC(=O)c2csc(-c3ccc(C)n3C)n2)c1	3	-9
COc1ccc(CC(=O)Nc2nc3c(s2)COCC3)cc1OC	-2	-6
O=S(=O)(Nc1ccccn1)c1ccc(Cl)cc1	-2	0
COc1ccc(N2CCN(C(=O)c3ccnc(-c4cccs4)c3)CC2)cc1	50*	-2
